High-throughput results (PubChem BioAssay)
A selection: hits, their analogues and other compounds. The true share with any hit is near 1.7%.
HEK293 tox = cytotoxic in the GLP-1 receptor inverse agonist counter-screen | Potency, µM (titrated, usually from 38.3 µM), without a hit: at the top dose activity change, negative = inhibition, most hits filed as inhibitors | HEK293 cAMP-luciferase reporter cells, luminescence, 24 h | hit rate 0.13% among 410,000 | AID 624418;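 further: loss of luciferase light is scored as toxicity; on the % scale 0 is the no-effect control and ±100 the full control effect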
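A 23 nL compound transfer followed 12 hours of cell culture at 37 deg C; exposure then lasted 24 hr. Luciferase assay detection reagent was dispensed and plates read for luminescence after a 12 min room-temperature wait.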
GLP-1R agonist = GLP-1 receptor (human) agonism | P43220 | HEK293 GLP-1R CRE-luciferase, luminescence, 4-6 h; cells express a hypersensitive GLP-1R form | Potency, µM (top dose mostly 45.6 µM), for the others: at the top dose activation, most hits filed as activators | hit rate 0.007% among 380,000 | AID 624172; further: % of control where 0% means no effect
Target sequence (P43220 whole entry, looked up): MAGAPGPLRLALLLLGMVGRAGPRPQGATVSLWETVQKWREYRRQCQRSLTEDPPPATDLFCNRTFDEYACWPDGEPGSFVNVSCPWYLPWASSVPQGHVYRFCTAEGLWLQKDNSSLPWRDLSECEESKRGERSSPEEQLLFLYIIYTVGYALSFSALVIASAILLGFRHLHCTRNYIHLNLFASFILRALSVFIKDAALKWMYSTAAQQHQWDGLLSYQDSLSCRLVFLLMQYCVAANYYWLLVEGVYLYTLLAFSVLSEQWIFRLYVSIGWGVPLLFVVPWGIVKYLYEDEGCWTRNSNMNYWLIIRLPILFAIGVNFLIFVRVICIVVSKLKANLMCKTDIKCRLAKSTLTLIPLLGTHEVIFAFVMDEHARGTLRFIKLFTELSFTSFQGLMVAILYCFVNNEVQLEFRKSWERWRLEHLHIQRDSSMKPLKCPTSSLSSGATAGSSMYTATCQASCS
RGS4 inhibitor = blocks human RGS4-accelerated GTP hydrolysis; P49798; Transcreener GDP fluorescence polarization, RGS4-accelerated GTP hydrolysis; Potency, µM (highest dose often 114 µM), without a hit: top-dose activity change, negative = inhibition, hits mostly inhibitors; hit rate 0.039% among 390,000; further: on the % scale 0 is the no-effect control and ±100 the full control effect; nearly all actives have a fitted effect of over 75% in size
Target sequence (P49798 whole entry, looked up): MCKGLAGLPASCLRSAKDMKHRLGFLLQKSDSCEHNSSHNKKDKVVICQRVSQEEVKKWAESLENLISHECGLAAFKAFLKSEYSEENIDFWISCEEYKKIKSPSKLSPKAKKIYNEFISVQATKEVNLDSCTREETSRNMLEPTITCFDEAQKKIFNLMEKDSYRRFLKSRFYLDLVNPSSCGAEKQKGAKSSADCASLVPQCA
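MLSMR compounds (23 nl, pin-transferred) preincubated 10 min at room temperature with a 500nM (2x) first reagent, then RGS4 at 900nM (2x) plus Transcreener GDP mix added; fluorescence polarization (620/688 nm) read before and after 90 min at 30 °C.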
GLP-1R inv ag = inverse agonists of human GLP-1 receptor; P43220; Potency, µM (doses to about 38.3 µM), for the others: at the top dose activity change, negative = inhibition, usual class: inhibitors; hit rate 1.6% among 410,000; AID 624417; HEK293 GLP-1R CRE-luciferase, luminescence, 24 h; GLP-1R form is constitutively active; further: on the % scale 0 is the no-effect control and ±100 the full control effect; nearly all actives have a fitted effect of over 55% in size
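Luminescence readout: a drop in cAMP-driven luciferase signal flags inverse agonism at a constitutively active GLP-1R stably expressed in HEK293. Compound exposure lasted 24 hr at 37 deg C, 5% CO2.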
PTHR1 agonist = activates the human parathyroid hormone receptor PTHR1; HEK293 GP2 PTHR1 cells, GloSensor cAMP luminescence, 1 h; Potency, µM (top dose mostly 115 µM), for the others: at the highest dose activation, hits mostly activators; hit rate 0.075% among 410,000; AID 743266; further: nearly all actives have a fitted effect of over 55% in size
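HEK-293-derived GP2 cells expressing PTHR1 and a GloSensor cAMP reporter, 3,000/well, plated overnight, given luciferin plus IBMX (each 0.5 mM as added) for 1 h at 37 °C, then compound for 1 h at 37 °C. Luminescence was read after 15 min at room temperature.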
* = called active by the depositor; i = inactive; ? = inconclusive; . = not tested or not shown; [ ] = dose if it differs, or a comment. The call rests on the fitted dose curve; in most records, active means well fitted curve in the direction sought with a large enough effect; inconclusive means small, poorly fitted or top-dose-only effect, or another doubt; inactive means no such curve, though single readings can be large; an effect the other way counts as inactive or inconclusive. Potency means the concentration at half of the fitted maximal effect.

SMILES	HEK293 tox	GLP-1R agonist	RGS4 inhibitor	GLP-1R inv ag	PTHR1 agonist
Cc1ccc2c(c1)c1c(n2CC(O)Cn2ccnc2C)C(=O)CCC1 (stereo not given)	1.5%	-2.6%	-2.3%	?	i
Cc1cc(C)c(NC(=S)N(CCN2CCCCC2)Cc2ccco2)c(C)c1	?	7.4%	-29.2%	?	i
CC(C)(C)NCC(=Cc1ccccc1)C(=O)c1ccccc1	5.01µM*	-28.3%	-39.8%	?	-39.1%
Cc1cc(Cl)ccc1OCCCC(=O)N1CCN(S(=O)(=O)c2ccccc2)CC1	-21.1%	2.8%	11.4%	10µM*	i
CC(NC(=O)c1ccc(-c2ccccc2)cc1)C(c1ccccc1)N1CCOCC1 (stereo not given)	-15.7%	6.5%	14.9%	2µM*	-9.4%
COc1ccc(C2(C)C(C#N)C(=O)NC(=O)C2C#N)cc1 (stereo not given)	-18.6%	-7.0%	12.3%	-27.2%	-29.1%
CC1(C(=O)NS(=O)(=O)c2cccc(Cl)c2)CCN1C(=O)CCc1cccs1 (stereo not given)	1.0%	-2.5%	.	11.5%	i
CN(C)CCCNC(=O)c1ccc(-c2nc(-c3ccc(Cl)cc3)cs2)cc1	?	-4.5%	0.1%	6.31µM*	i
COc1ccc(-n2c(-c3ccco3)nc3c(cnn3-c3ccc(C)cc3)c2=O)cc1	-6.1%	10.5%	33.6%	2.5%	-35.0%
CCCc1nc2ccc(Br)cn2c1Cc1ccccc1OC	-23.5%	-1.1%	.	?	-83.6%
CCCN1CNc2c(c(=O)[nH]c(=S)n2CCc2cc(C)cc(C)c2)C1	.	.	-12.9%	.	.
COc1cccc(C2NC(=S)NC3=C2CCc2ccccc23)c1 (stereo not given)	3.98µM*	-13.2%	-32.9%	?	-2.1%
C/C(=N\Nc1ccc(F)cc1F)c1ccc(Br)s1	1.6%	15.1%	?	12.6µM*	-7.2%
COc1ccc(CCN(C(=O)C(F)(F)F)C(C(=O)NC2CCCCC2)c2ccc(C)s2)cc1 (stereo not given)	-12.0%	-0.3%	-9.8%	?	i
Cc1ccc(S(=O)(=O)c2nc(S(C)(=O)=O)sc2N2CCCCC2C)cc1 (stereo not given)	-21.7%	-2.6%	10.3%[56.9 µM]	3.55µM*	-45.0%
CSCCC(C(=O)NC(C)(C)C)n1c(-c2ccc3c(c2)OCO3)nc2ccccc21 (stereo not given)	-9.0%	.	.	-3.4%	i
Cc1ncsc1CCSc1n[nH]c(=O)n1-c1ccccc1	-15.4%	-0.7%	12.7%	13.6%	-9.5%
CC(C)C(=O)Nc1cccc(COc2ccccc2CN(Cc2ccccc2)C(=O)OC(C)(C)C)c1	-2.8%	4.7%	-11.3%	11.2µM*	i
CCOc1ccccc1NC(=O)CSc1nc2ccccc2nc1Cc1ccc(C)cc1	2.5%	-0.9%	-4.5%	0.1%	i
COC(=O)c1cc(NC(=O)CC2SC(=Nc3ccccc3)N(CCc3c[nH]c4ccccc34)C2=O)cc(C(=O)OC)c1 (stereo not given)	?	-13.5%	-4.1%	4.47µM*	i
CCc1nc2ccc(C(=O)N(C)CC(=O)Nc3ccc(Cl)c(C(F)(F)F)c3)cc2nc1CC	?	-23.6%	-13.5%	8.91µM*	-93.0%
CN(C)c1ccc(C(=S)N2CCN(Cc3ccccc3)CC2)cc1	-27.8%	-6.6%	?	11.2µM*	-21.1%
Cc1nn(-c2ccccc2)c(C)c1C(=O)NCc1ccc(F)cc1	-12.0%	-0.3%	-5.5%	1.4%	i
CC(C)(S)C(=O)NC(CS)C(=O)O (stereo not given)	.	-0.1%	.	.	.
CCOC(=O)c1nc(C)nc(Sc2n[nH]c(-c3ccc(C(C)(C)C)cc3)n2)c1C	-14.4%	-7.2%	12.6%	10µM*	i
SMILES	HEK293 tox	GLP-1R agonist	RGS4 inhibitor	GLP-1R inv ag	PTHR1 agonist
O=C(NC1CC1)c1ccc(CS(=O)c2ccccc2)o1 (stereo not given)	-11.2%	-3.8%	8.5%	8.4%	-1.8%
O=C(O)c1cccc(Nc2ccncc2[N+](=O)[O-])c1	-12.3%	0.8%	-49.0%[56.9 µM]	16.8%	i
COc1cc(/C=C2/C(=O)NN(c3ccc(Cl)cc3)C2=O)cc(OC)c1O	?	-5.7%	-29.2%	3.98µM*	i
COc1ccc(-c2nn(-c3ccccc3)cc2/C=N/Nc2ccc3ccccc3n2)cc1OC	12.6µM*	16.9%	-8.4%	?	-19.2%
Cc1ccc(Cl)cc1NC(=O)C(NS(=O)(=O)c1cccc2nsnc12)c1ccccc1 (stereo not given)	-5.0%	.	-8.4%	?	-59.3%
CC12CCC(=O)N1C(C(=O)Nc1nc3ccc(S(C)(=O)=O)cc3s1)CS2 (stereo not given)	-4.0%	4.2%	12.0%	14.4%	i
CC12CCC(=O)N1C(C(=O)Nc1nc3ccc(Cl)cc3s1)CS2 (stereo not given)	-2.8%	15.7%	-21.4%	2.82µM*	-59.6%
CC(C)CCc1noc(CN(C)CC2CCN(Cc3ccccc3)CC2)n1	-0.1%[7.66 µM]	0.1%	38.0%	-8.1%[7.66 µM]	-16.1%
CCCCNc1nc2c(S(=O)(=O)c3ccc(C)cc3)nnn2c2ccsc12	4.5%	.	0.0%	39.8%	i
CC(C(=O)NCCCc1ccccc1)n1cccc1C(=O)c1ccccc1 (stereo not given)	-8.1%	12.6%	-13.1%	11.2µM*	-15.1%
CSc1cccc(NC(=S)N(CCC(C)C)C2CCN(C(C)=O)CC2)c1	-0.8%	9.2%	-5.7%	?	i
C[C@@H](C(=O)O)c1ccc(C2CCCCC2)c2ccccc12	.	-1.3%	.	.	.
CC(C)(C)NC(=O)C(OC(=O)c1cccs1)c1ccccc1 (stereo not given)	0.5%	12.6%	24.3%	-27.7%	-22.6%
O=S(=O)(c1ccc2[nH]c3c(c2c1)CCCC3)N1CCN(c2cccc(C(F)(F)F)c2)CC1	-17.6%	.	5.0%	10µM*	i
COc1ccc(NC(=S)NC(C)C(c2ccccc2)N2CCOCC2)cc1 (stereo not given)	-0.5%	11.5%	15.6%	-12.8%	i
Cc1ccc(CN(C)C(=O)CN2C(=O)NC3(CCCc4ccccc43)C2=O)c(C)c1 (stereo not given)	1.0%	3.2%	18.8%	3.16µM*	-29.4%
CCCn1c2ccccc2c2cnn(CC(=O)NCCc3ccc(S(N)(=O)=O)cc3)c(=O)c21	-4.9%	.	-21.5%	26.6%	i
